TEAD-YAP block = TEAD-YAP interaction inhibition; inhibition, % at 9.12 µM; hit rate 1.4% among 640,000; HEK-TIYL cells, TEAD-Gal4/YAP UAS-luciferase luminescence; AID 1259422; in the data active = inhibition above about 32%
MITF inh = blocks human microphthalmia-associated transcription factor | O75030 | AlphaScreen MITF homodimerization, bead proximity signal | inhibition, % at 2.6 µM | hit rate 0.91% among 650,000; in the data active = inhibition above about 50%
GPR151 activ = activators of human GPR151; PathHunter beta-arrestin GPR151 cells, luminescence; activation, % at 11.2 µM; Q8TDV0; AID 1508602; hit rate 1% among 650,000; in the data active = activation above about 4.9%
FBW7 act = human FBW7 E3 ligase activation, primary screen. Q969H0. AlphaScreen FBW7–phospho-cyclin E peptide binding, activator screen. hit rate 0.13% among 650,000. normalized activity (activation), % at 26.1 µM; in the data active = normalized activity above about 1.9%;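 note: purified mutant Fbw7 with reduced substrate affinity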
GPR151 conf act = confirmation of human GPR151 activators | activation, % at 11.2 µM | 6,700 tested, under 10 active | GPR151 PathHunter beta-arrestin cells, luminescence, 90 min; % of EA-reagent control over plate median | shares compounds with GPR151 activ;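 active = mean percent activation across replicates above the confirmation screen cutoff of 4.91%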
GPR119 ag = counter-screen for GPR151 activators: effect on human GPR119 | shares compounds with GPR151 activ | GPR119 PathHunter beta-arrestin cells, luminescence, 90 min; 0 = compound-well median, 100 = enzyme-acceptor control | activation, % at 11.2 µM | hit rate 0.3% among 6,700 | AID 1508611;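 active = mean percent activation in the counterscreen above 29.09%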;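 note: counterscreen on off-target GPR119 to flag nonselective hits from the GPR151 activator screen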
Target sequence (Q8TDV5 whole entry, looked up): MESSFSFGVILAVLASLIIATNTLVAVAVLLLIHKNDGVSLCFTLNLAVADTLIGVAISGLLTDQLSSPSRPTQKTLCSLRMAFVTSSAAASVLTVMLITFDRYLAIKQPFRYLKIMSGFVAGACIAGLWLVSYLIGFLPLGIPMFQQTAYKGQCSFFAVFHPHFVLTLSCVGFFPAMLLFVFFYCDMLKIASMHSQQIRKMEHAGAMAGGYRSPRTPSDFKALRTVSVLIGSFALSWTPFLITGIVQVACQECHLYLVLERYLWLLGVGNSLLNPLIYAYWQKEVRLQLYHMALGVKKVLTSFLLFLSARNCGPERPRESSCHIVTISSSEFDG
Large screens that a line does not name were inactive (follow-up assays come after a bar, where shown). Only some compounds are listed: those with a hit (about 3.5% of all), similar ones and a draw of the others.

C=CCNC(=O)CN(c1ccccc1F)S(=O)(=O)c1ccc(C)cc1	GPR151 activ 6.6 | GPR151 conf act inactive | GPR119 ag inactive
C=CCNc1nc(-c2c[nH]c3ccccc23)cs1	none
COc1ccc(CCNC(=O)CN2C(=O)c3cccnc3C2=O)cc1OC	none
CCOC(=O)C1=C(C)NC(=O)NC1c1ccc(OCc2ccccc2)cc1 (stereo not given)	none
CC1CCCN(S(=O)(=O)c2ccc([N+](=O)[O-])cc2)C1 (stereo not given)	GPR151 activ 5.7 | GPR151 conf act inactive | GPR119 ag inactive
CCN(CC)C(=O)c1sc(NC(=S)NCc2ccco2)c(C(=O)OC)c1C	GPR151 activ 11 | GPR151 conf act inactive | GPR119 ag inactive
C[C@H](c1ccccc1)n1c(=O)[nH]c2ncc(-c3ccc(O)cc3)nc21	none
COc1cc(/C=C2\SC(=S)NC2=O)ccc1OS(=O)(=O)c1ccccc1	GPR151 activ 7.9 | GPR151 conf act inactive | GPR119 ag inactive
CC(C)(C)n1nnnc1C(c1cccnc1)N1CCN(c2ccccc2F)CC1 (stereo not given)	GPR151 activ 8.4 | GPR151 conf act inactive | GPR119 ag inactive
CC(C)c1ccc2oc(-c3ccc(Cl)c(NC(=O)COc4ccc(Cl)cc4)c3)nc2c1	none
O=C1CC(c2nnc(Cc3ccccc3Cl)o2)CN1c1ccccc1 (stereo not given)	GPR151 activ 5.5 | GPR151 conf act inactive | GPR119 ag inactive
COCC(=O)N1CCCC(CNS(=O)(=O)c2ccc(OC)cc2)C1 (stereo not given)	none
CC(C)(O)C#Cc1ccc(C(=O)NC(Cc2c[nH]c3ccccc23)C(=O)O)cc1 (stereo not given)	GPR151 activ 12.4 | GPR151 conf act inactive | GPR119 ag inactive
COc1ccc(/C=N\NC(=O)COc2c(C)cccc2C)cc1OC	GPR151 activ 9.9 | GPR151 conf act inactive | GPR119 ag inactive
Nc1c(Cl)cc(-n2c(-c3ccccc3)n[nH]c2=S)cc1Cl	GPR151 activ 5.5 | GPR151 conf act inactive | GPR119 ag inactive
COc1cccc(-c2ccnc(-n3ncc(C(=O)NCc4ccccn4)c3C3CC3)n2)c1	none
COc1ccc(OCc2cc(C(=O)N[C@H]3CCCCNC3=O)no2)c(Cl)c1	GPR151 activ 5.0 | GPR151 conf act inactive | GPR119 ag inactive
O=C(Nn1c(-c2cccs2)nc2ccccc2c1=O)c1ccc(Cl)c(Cl)c1	none
COCc1cc(C)nc(Cl)c1C#N	none
CC(=O)Nc1ccc(NC(=O)c2ccnc(-c3cccs3)c2)cc1	none
CC1(C)CC2CC(C)(CN2C(=O)COC(=O)/C(C#N)=C/c2ccc3c(c2)OCO3)C1 (stereo not given)	GPR151 activ 6.1 | GPR151 conf act inactive | GPR119 ag inactive
Fc1cc(-c2nc(Nc3ccc(-n4cnc(N5CCOCC5)n4)cc3)ncc2F)cc(N2CCOCC2)c1	none
O=C(CCC(=O)c1ccc(Oc2ccccc2)cc1)Nc1cccnc1	GPR151 activ 6.8 | GPR151 conf act inactive | GPR119 ag inactive
O=C1Nc2ccc([N+](=O)[O-])cc2C12NN=C(c1ccccc1)S2 (stereo not given)	GPR151 activ 5.0 | GPR151 conf act inactive | GPR119 ag inactive
O=C(CN1Cc2ccccc2OC(c2ccccc2F)C1)N1CCCC1c1n[nH]c(=O)[nH]1 (stereo not given)	GPR151 activ 7.5 | GPR151 conf act inactive | GPR119 ag inactive
N#Cc1cc2cc3c(cc2nc1SCC(=O)Nc1ccc(F)cc1)OCCO3	GPR151 activ 6.2 | GPR151 conf act inactive | GPR119 ag inactive
CC(C)c1ccc(C2C(C#N)=C(N)OC(N)=C2C#N)cc1	none
Cc1ccccc1OCC(=O)Nc1nc(-c2ccccc2)cs1	none
S=C(NCCCn1ccnc1)Nc1ccc(Br)cc1	GPR151 activ 5.1 | GPR151 conf act inactive | GPR119 ag inactive
CC1=C(c2ccc(C)cc2)S(=O)(=O)N=C1Nc1ccc(Br)cc1F	GPR151 activ 8.7 | GPR151 conf act inactive | GPR119 ag inactive
Cc1ccc(N(C(C)C(=O)NC2CCCCC2)S(C)(=O)=O)cc1C (stereo not given)	GPR151 activ 6.6 | GPR151 conf act inactive | GPR119 ag inactive
Cc1ccc(S(=O)(=O)N(CC(=O)Nc2c(C)n(C)n(-c3ccccc3)c2=O)c2ccccc2F)cc1	none
CCN(CC)CCN(C)Cc1ccccc1Cl	none
Cc1noc(C)c1-c1nc2ncnc(NC3CC3)c2[nH]1	GPR151 activ 5.5 | GPR151 conf act inactive | GPR119 ag inactive
CCOc1ccc(C(=O)NC(C)(C)C)cc1Cl	GPR151 activ 6.9 | GPR151 conf act inactive | GPR119 ag inactive
O=C(Cn1cnc2c(cnn2-c2ccc(Cl)cc2)c1=O)NCc1ccc2c(c1)OCO2	none
CCc1nc(NCc2ccco2)c2nnn(Cc3ccccc3)c2n1	none
O=C(NCCCSc1ccc(Br)cc1)Nc1ncccn1	GPR151 activ 5.2 | GPR151 conf act inactive | GPR119 ag inactive
CCOc1ccc2nc(SCC(=O)Nc3ccc4c(c3)OCCO4)c(C#N)cc2c1	GPR151 activ 6.4 | GPR151 conf act inactive | GPR119 ag inactive
COC(=O)c1ccccc1NC(=O)CCSCCC(=O)Nc1ccccc1C(=O)OC	GPR151 activ 6.3 | GPR151 conf act inactive | GPR119 ag inactive
O=S(=O)(c1ccc(Br)cc1Br)N1CCOCC1	GPR151 activ 5.1 | GPR151 conf act inactive | GPR119 ag inactive
COc1ccc([N+](=O)[O-])cc1C(=O)Nc1ccccc1C(=O)O	none
Brc1ccc(/C=C2\CCC=C2N2CCOCC2)cc1	none
CN(C)c1ccc(NC(=O)CSc2ncccn2)cc1	none
Cc1cccc(NC(=O)c2ccccc2Br)c1	none
CCOC(=O)C1(Cc2ccccc2)NC(c2cccs2)C2C(=O)N(CC)C(=O)C21 (stereo not given)	none
Cc1ccccc1-c1nc(CSCC(=O)NCCN2CCCC2)c(C)o1	none
CCN(CC)C(=O)C1=C(C)Nc2nnnn2C1c1ccccc1 (stereo not given)	none
O=C1CCCN1CCCNc1nc(Nc2ccc(C(F)(F)F)cc2)nc2c1ncn2-c1ccsc1	none
Cc1cccc(OCC(=O)Nc2ccc(S(=O)(=O)N(C)Cc3ccccc3)cc2)c1	GPR151 activ 5.6 | GPR151 conf act inactive | GPR119 ag inactive
Cc1nc(C)n(-c2ccc(Nc3nccc(-c4ccc5ccccc5c4)n3)cc2)n1	none
COC(=O)C1=CN(Cc2ccc(F)cc2)C=C(C(=O)OC)C1c1ccc(C(F)(F)F)cc1	none
CC(=O)CCc1ccc(OCCNC2CCCC2)cc1	none
NC(=O)c1c(NC(=O)CCSc2ccc(F)cc2)sc2c1CCCC2	GPR151 activ 7.1 | GPR151 conf act inactive | GPR119 ag inactive
Cc1cc(OS(=O)(=O)c2ccc(F)cc2)c(C)cc1CN1CCOCC1	none
O=C(CCNc1c(N2CCCC2)c(=O)c1=O)NC1CCCCCC1	GPR151 activ 7.2 | GPR151 conf act inactive | GPR119 ag inactive
